Hit rate of the full screen: of about 54,000 sequences, about 2,800 (5.2%) were called active. No stated cut-off is given here; in the data, active = GI50 up to about 1.1 µM and inactive = higher. Not all results are given here. Results with a measured potency or affinity are listed apart.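 Test compounds were applied to cells in 96-well plates for 48 hours at 5 doses. GI50 = concentration required for 50% inhibition of growth.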

For the assay, the system named is NCI-H226. Briefly: NCI tumour cell line growth inhibition, 48 h.
“cis-Bis[[(trimethylsilyl)methyl]amino]tetrachloroplatinum(IV), CHEMBL2146191” had a GI50 of 13.6 µM.
With CISPLATIN, CHEMBL11359 the figure was 5.05 µM; with “[Bis(aminomethyl)dimethylsilane]tetrachloroplatinum(IV), CHEMBL2146190”, 4.49 µM.
“[Bis(aminomethyl)tetramethylenesilane]tetrachloropaltinum(IV), CHEMBL2146189” yielded a GI50 of 8.18 µM.
Substance “[Bis(aminomethyl)tetramethylenesilane]dichloropaltinum(II), CHEMBL2146205” had a GI50 of 32.9 µM.
The substance “mu-(1,7-nanodiamine-N,N')bis-(cis-aminedichloroplatimum (II)), CHEMBL2146215” yielded a GI50 of 1.07 µM.
The figure for “[Bis(aminomethyl)pentamethylenesilane]dichloropaltinum(II), CHEMBL2146202” is 1.43 µM; for “[Bis(aminomethyl)ethylmethylsilane]tetrachloroplatinum(IV), CHEMBL2146192” it is 5.75 µM; for “[Bis(aminomethyl)diethylsilane]tetrachloroplatinum(IV), CHEMBL2146203” it is 1.5 µM.
The figure for “[Bis(aminomethyl)pentamethylenesilane]tetrachloropaltinum(IV), CHEMBL2146204” is 3.88 µM; for “[Bis(aminomethyl)dimethylsilane]dichloroplatinum (II), CHEMBL2146201” it is 35.8 µM.
